Screens from PubChem BioAssay.
The entries come from a sample that favours hits as a whole.
mHTT CaM bind = inhibitors of human mutant huntingtin-calmodulin interaction; AlphaScreen His-mHTT/GST-CaM binding, luminescence; inhibition, % at 15 µM; 190,000 compounds, 3.6% hits;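 also: 0% = both proteins with DMSO and 100% = one protein alone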
Pf apPOL block = Pf-apPOL DNA polymerase inhibition; Recombinant Pf-apPOL, molecular beacon fluorescence, 1.5 h; inhibition, % at 10 µM; 210,000 compounds, 0.25% hits; AID 1794808
* hit, by the source's call; ! = not active in a repeat. Rule as the data show it: active = inhibition above about 50%; inactive = the rest.

`COc1cc(OC)c(NC(=O)CSc2nnc(-c3ccco3)c(-c3ccco3)n2)cc1Cl` gave mHTT CaM bind 50 and Pf apPOL block 4.
For COc1cc(CN2CCN(C/C=C/c3ccccc3)CC2)c([N+](=O)[O-])cc1OC the results were mHTT CaM bind 82* and Pf apPOL block -9.
Cc1cc(N2C=C(C(=O)N3CCCCC3)S(=O)(=O)c3ccccc32)ccc1F was read as mHTT CaM bind 7 and Pf apPOL block -3.
Screening O=C(COc1ccccc1F)Nc1nc(-c2cccs2)c(NC(=O)c2ccccc2)s1 returned mHTT CaM bind 35 and Pf apPOL block -1.
For O=C(CC1(O)C(=O)N(Cc2ccccc2)c2ccccc21)c1ccc(Br)s1 (stereo not given) the results were mHTT CaM bind 52* and Pf apPOL block -9.
COc1ccccc1N=Cc1ccc(O)c2c1OC(N)=C(C#N)C2c1cccc([N+](=O)[O-])c1 (stereo not given) was read as mHTT CaM bind 77* and Pf apPOL block -8.
For O=c1c2c3n(c4ccccc4c(=O)n3c3ccccc13)CC2 the results were mHTT CaM bind 21 and Pf apPOL block -2.
For CC1=NN(c2cccc(Cl)c2)C(=O)/C1=C/c1ccc(-c2ccc(C(=O)O)c(Cl)c2)o1 the results were mHTT CaM bind 52* and Pf apPOL block -6.
`COc1ccc(Cl)cc1NC(=O)CSc1nccn1-c1cccc(C)c1C` gave mHTT CaM bind 56* and Pf apPOL block 4.
Screening CC(C)(C)c1ccc(-c2nnc(-c3ccc4c(c3)OCO4)o2)cc1 returned mHTT CaM bind -1 and Pf apPOL block -4.
Screening Cc1ccc(C2=C/C(=C\c3ccccc3C)C(=O)O2)cc1 returned mHTT CaM bind -37 and Pf apPOL block 0.
Screening COc1ccc(NC(=O)c2c(NC(=O)c3cccnc3)sc3c2CCC3)cc1 returned mHTT CaM bind 0 and Pf apPOL block 2.
Screening Cc1ccnc(NC(=O)C2CCCN(c3cc(-n4cccn4)ncn3)C2)c1 (stereo not given) returned mHTT CaM bind 49 and Pf apPOL block -2.
For CCCCOc1ccc(C(=O)Oc2cc(C)[nH]c(=O)c2[N+](=O)[O-])cc1 the results were mHTT CaM bind 10 and Pf apPOL block -6.
For C=CCSc1nnc(-c2ccccc2N)c(=O)[nH]1 the results were mHTT CaM bind 99*! and Pf apPOL block -6.
For Cc1ccc(NC(=O)C2CCCN(C(=O)c3cccc(C(F)(F)F)c3)C2)cc1 (stereo not given) the results were mHTT CaM bind 26 and Pf apPOL block 2.
Cc1cccc(N2CCN(C(=O)c3cn4c(n3)CCCC4)CC2)c1C was read as mHTT CaM bind 54* and Pf apPOL block 0.
O=C(CN(C1CCCCC1)S(=O)(=O)c1ccccc1)N1CCCCC1 was read as mHTT CaM bind -1 and Pf apPOL block -4.
For CCc1ccc(C(=O)N2CCc3c(nc[nH]c3=O)C2)cc1 the results were mHTT CaM bind -6 and Pf apPOL block 7.
Screening O=[N+]([O-])c1ccc(S(=O)(=O)N2CCCCCC2)cc1 returned mHTT CaM bind 2 and Pf apPOL block 3.
`CCOc1nnc(-c2ccc(C)cc2)c2ccccc12` gave mHTT CaM bind -11 and Pf apPOL block 3.
Screening Cc1cccc(C(=O)N2CCc3c(c(C(=O)NCc4ccccc4)nn3C)C2)c1 returned mHTT CaM bind 88* and Pf apPOL block -12.
Screening OC(COC12CC3CC(CC(C3)C1)C2)CN1CCN(c2cccc(C(F)(F)F)c2)CC1 (stereo not given) returned mHTT CaM bind 26 and Pf apPOL block -8.
For COc1cccc(C=C2Oc3cc(O)cc(C)c3C2=O)c1OC the results were mHTT CaM bind 6 and Pf apPOL block -4.
Screening CN1C(=C(O)c2ccccc2)C(=O)c2ccccc2S1(=O)=O returned mHTT CaM bind -3 and Pf apPOL block -4.
Screening CCOC(=O)c1ccc(-n2c(C)ccc2C)cc1 returned Pf apPOL block -6.
Screening CCOC(=O)C1CCC(CNC(=O)N2CC3CCCN3c3ccccc32)CC1 (stereo not given) returned mHTT CaM bind 66* and Pf apPOL block -2.
CCNC(=O)NC1CCN(C(=O)c2ccccc2)C1 (stereo not given) was read as mHTT CaM bind -1 and Pf apPOL block -1.
Cc1cccc(N(CC(=O)Nc2ccc(F)cc2)S(=O)(=O)c2ccccc2)c1C was read as mHTT CaM bind 100* and Pf apPOL block 32.
For O=C(CN1C(=O)/C(=C/c2ccc(Cl)cc2)Sc2ccccc21)NCc1ccccc1 the results were mHTT CaM bind 2 and Pf apPOL block 18.
CCOc1ccccc1NC(=O)c1c(NCc2sccc2C)sc2c1CCC2 was read as mHTT CaM bind 41 and Pf apPOL block -17.
For COc1ccc(C2/C=C\CN(C(=O)Nc3ccc(C(F)(F)F)cc3)CC(=O)N2Cc2ccc(F)cc2)cc1 (stereo not given) the results were mHTT CaM bind 59* and Pf apPOL block -5.
O=C(CN1CCC2(CC1)N=C(c1ccccc1)C(=O)N2)Nc1ccc(F)c(F)c1 was read as mHTT CaM bind 1 and Pf apPOL block -5.
`COc1ccc(CC(=O)NC2CCN(c3nnc4ccc(C(F)(F)F)cn34)CC2)cc1` gave mHTT CaM bind 4 and Pf apPOL block -2.
`O=c1nc2s/c(=C\c3cccc([N+](=O)[O-])c3)c(=O)n2nc1Cc1ccccc1` gave mHTT CaM bind -1 and Pf apPOL block -8.
